Test results as given in publication PMC7862700, “An all-to-all approach to the identification of sequence-specific readers for epigenetic DNA modifications on cytosine”.

Columns and labels:
Experiment in all cases: DAPPL (digital affinity profiling via proximity ligation, sequencing); 10 mM Tris-HCl pH 7.5, 50 mM NaCl, 1 mM DTT, 4% glycerol, room temperature, 30 min; GST-TFs on glutathione beads, 16-mer random dsDNA library, 0.1% formaldehyde crosslink after washing; high values mean tight binding
Details in all cases: protein: recombinant; tags: N-terminal GST; dsDNA, one strand shown
FLI1 = biological target: T1, FLI1 (Homo sapiens, UniProt Q01543 1-452)
T1 sequence: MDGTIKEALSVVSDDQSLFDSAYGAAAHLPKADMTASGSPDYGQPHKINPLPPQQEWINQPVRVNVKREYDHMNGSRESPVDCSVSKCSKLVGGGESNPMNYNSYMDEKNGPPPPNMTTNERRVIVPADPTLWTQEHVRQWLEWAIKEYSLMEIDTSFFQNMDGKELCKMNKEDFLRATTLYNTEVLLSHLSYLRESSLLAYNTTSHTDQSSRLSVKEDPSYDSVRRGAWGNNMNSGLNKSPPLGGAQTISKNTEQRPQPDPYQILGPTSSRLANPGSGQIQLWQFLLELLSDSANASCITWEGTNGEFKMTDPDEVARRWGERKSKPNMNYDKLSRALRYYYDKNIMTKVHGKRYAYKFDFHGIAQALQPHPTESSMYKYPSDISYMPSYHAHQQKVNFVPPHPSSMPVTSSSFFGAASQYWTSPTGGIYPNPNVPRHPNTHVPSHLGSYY
Outline: (§1)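 Sequencing on an Illumina NextSeq500 followed washing, crosslinking with 0.1% formaldehyde, proximity ligation (BsaI/T4 ligase, 1 h, 37 °C) and PCR amplification of pools that had been incubated for 30 min at room temperature with 200 nmole of a random double-stranded 16-mer DNA library in Tris/NaCl/DTT/glycerol buffer. Each pool held DNA-barcoded human transcription factors, expressed in yeast as GST fusions and captured on glutathione beads, plus a tag-only sample. Binding signal is a hexamer's read frequency for a factor divided by its frequency in the tag-only sample.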

FEV = biological target: T2, FEV (Homo sapiens, UniProt Q99581 1-238)
T2 sequence: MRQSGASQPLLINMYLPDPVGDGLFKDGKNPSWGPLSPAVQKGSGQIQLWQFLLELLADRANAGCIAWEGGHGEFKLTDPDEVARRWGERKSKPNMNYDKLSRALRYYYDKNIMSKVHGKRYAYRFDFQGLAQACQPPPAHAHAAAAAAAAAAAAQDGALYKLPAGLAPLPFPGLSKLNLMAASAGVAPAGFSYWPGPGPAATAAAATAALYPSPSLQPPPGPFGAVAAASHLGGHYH
Outline: as §1

ELF4 = ELF4 (Homo sapiens, UniProt Q99607 1-663)
Outline: as §1

ELK4 = biological target: T3, ELK4 (Homo sapiens, UniProt P28324-2 1-405)
T3 sequence: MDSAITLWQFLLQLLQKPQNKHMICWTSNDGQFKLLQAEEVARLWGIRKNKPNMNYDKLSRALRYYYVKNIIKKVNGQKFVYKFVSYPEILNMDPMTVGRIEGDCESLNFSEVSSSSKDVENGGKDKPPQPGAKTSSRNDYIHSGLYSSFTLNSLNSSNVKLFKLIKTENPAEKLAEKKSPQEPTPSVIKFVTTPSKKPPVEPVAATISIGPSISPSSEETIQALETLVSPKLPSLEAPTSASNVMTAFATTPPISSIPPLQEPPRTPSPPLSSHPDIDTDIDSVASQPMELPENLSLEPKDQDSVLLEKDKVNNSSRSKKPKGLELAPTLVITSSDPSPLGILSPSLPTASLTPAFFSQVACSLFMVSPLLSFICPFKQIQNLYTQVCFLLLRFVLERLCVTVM
Outline: as §1

ELK1 = biological target: T4, ELK1 (Homo sapiens, UniProt P19419 1-428)
T4 sequence: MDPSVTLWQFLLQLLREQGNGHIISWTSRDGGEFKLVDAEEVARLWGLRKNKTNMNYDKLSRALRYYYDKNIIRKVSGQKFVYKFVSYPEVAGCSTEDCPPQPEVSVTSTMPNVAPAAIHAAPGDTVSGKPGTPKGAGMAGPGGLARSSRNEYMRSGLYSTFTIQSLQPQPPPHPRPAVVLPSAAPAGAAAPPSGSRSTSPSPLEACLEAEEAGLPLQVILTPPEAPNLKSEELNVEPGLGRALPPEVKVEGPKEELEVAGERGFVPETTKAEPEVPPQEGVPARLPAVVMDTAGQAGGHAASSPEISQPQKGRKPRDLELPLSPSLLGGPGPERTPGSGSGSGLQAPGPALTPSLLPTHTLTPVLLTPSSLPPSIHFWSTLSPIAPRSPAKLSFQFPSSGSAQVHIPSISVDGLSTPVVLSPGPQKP
Outline: as §1

ERG = biological target: T5, ERG (Homo sapiens, UniProt P11308 1-479)
T5 sequence: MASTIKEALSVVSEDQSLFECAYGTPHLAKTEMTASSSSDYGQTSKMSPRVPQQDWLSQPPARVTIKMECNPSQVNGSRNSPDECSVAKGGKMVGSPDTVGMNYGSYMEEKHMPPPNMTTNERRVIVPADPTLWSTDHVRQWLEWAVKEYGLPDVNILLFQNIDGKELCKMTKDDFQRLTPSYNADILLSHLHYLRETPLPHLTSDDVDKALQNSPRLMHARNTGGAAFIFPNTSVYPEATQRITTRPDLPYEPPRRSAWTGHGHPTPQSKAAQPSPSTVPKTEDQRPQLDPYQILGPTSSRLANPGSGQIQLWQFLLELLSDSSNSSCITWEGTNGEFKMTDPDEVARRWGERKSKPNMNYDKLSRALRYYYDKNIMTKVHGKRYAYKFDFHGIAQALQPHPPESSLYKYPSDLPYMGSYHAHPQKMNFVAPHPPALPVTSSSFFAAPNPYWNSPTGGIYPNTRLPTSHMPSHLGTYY
Outline: as §1

ELF1 = ELF1 (Homo sapiens, UniProt P32519 1-619)
Outline: as §1

EHF = biological target: T6, EHF (Homo sapiens, UniProt Q9NZC4 1-300)
T6 sequence: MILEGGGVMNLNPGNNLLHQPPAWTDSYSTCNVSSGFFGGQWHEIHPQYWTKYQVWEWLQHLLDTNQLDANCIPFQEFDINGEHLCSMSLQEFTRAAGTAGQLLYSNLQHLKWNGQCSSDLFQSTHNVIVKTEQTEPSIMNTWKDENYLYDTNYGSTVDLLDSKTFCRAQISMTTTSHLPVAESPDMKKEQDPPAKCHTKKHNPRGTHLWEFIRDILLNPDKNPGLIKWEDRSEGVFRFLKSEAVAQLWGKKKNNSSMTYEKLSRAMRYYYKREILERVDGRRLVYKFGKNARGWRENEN
Outline: as §1

SPI1 = SPI1 (Homo sapiens, UniProt P17947 1-270)
Outline: as §1

ELK3 = biological target: T7, ELK3 (Homo sapiens, UniProt P41970 1-407)
T7 sequence: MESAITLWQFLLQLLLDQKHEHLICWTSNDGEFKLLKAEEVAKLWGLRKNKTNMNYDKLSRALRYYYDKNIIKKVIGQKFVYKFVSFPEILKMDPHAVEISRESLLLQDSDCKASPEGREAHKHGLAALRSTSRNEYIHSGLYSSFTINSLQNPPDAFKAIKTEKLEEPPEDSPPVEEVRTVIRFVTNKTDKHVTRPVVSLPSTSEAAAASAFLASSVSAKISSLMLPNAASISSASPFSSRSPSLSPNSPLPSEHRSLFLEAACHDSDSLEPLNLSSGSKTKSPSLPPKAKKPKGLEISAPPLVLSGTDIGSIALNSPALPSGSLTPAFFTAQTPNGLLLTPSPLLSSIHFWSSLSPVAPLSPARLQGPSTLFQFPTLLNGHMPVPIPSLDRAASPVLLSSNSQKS
Outline: as §1

SPIC = biological target: T8, SPIC (Homo sapiens, UniProt Q8N5J4 1-248)
T8 sequence: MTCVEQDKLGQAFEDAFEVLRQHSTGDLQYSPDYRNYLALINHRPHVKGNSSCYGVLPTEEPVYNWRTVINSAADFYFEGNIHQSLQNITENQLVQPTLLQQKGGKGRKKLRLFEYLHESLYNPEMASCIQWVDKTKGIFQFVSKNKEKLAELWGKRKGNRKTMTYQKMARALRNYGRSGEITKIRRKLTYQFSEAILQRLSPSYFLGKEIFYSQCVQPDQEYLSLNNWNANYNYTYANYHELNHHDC
Outline: as §1

ETV2 = biological target: T9, ETV2 (Homo sapiens, UniProt O00321 1-342)
T9 sequence: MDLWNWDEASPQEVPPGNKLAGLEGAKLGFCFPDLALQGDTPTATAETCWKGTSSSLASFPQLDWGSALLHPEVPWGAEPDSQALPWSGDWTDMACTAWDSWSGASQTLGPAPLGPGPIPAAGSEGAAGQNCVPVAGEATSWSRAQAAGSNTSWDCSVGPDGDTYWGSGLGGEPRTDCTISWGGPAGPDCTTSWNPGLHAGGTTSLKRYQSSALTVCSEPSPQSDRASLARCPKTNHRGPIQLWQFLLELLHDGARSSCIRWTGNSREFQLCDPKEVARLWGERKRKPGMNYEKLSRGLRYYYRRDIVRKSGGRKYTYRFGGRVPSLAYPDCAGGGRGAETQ
Outline: as §1

ETV3L = biological target: T10, ETV3L (Homo sapiens, UniProt Q6ZN32 1-361)
T10 sequence: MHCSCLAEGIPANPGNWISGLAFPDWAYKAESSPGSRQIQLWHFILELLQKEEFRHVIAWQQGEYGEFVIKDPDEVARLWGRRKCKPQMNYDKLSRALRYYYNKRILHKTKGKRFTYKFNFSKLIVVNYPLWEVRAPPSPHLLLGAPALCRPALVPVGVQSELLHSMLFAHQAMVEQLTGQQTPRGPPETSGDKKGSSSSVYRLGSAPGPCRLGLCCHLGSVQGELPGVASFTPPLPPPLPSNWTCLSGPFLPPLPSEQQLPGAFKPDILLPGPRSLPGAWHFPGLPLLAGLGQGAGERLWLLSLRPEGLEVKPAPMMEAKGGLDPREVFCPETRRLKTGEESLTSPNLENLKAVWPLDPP
Outline: as §1

ETV7 = biological target: T11, ETV7 (Homo sapiens, UniProt Q9Y603 1-341)
T11 sequence: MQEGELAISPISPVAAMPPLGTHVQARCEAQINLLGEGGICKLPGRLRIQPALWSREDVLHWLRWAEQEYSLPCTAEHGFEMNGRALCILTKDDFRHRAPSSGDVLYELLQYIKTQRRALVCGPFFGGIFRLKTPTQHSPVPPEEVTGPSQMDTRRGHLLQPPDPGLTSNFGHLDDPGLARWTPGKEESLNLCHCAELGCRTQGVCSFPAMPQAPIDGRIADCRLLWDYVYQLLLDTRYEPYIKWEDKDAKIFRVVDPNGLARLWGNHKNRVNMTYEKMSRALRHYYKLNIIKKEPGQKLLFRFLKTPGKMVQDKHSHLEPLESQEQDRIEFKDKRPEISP
Outline: as §1

ETV3 = biological target: T12, ETV3 (Homo sapiens, UniProt P41162-2 1-143)
T12 sequence: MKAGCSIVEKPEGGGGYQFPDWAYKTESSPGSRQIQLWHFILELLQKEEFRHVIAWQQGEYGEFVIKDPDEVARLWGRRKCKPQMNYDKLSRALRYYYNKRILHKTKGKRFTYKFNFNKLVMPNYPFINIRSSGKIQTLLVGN
Outline: as §1

ETV6 = ETV6 (Homo sapiens, UniProt P41212 1-452)
Outline: as §1

Sequence of ELF4 (Q99607 whole entry): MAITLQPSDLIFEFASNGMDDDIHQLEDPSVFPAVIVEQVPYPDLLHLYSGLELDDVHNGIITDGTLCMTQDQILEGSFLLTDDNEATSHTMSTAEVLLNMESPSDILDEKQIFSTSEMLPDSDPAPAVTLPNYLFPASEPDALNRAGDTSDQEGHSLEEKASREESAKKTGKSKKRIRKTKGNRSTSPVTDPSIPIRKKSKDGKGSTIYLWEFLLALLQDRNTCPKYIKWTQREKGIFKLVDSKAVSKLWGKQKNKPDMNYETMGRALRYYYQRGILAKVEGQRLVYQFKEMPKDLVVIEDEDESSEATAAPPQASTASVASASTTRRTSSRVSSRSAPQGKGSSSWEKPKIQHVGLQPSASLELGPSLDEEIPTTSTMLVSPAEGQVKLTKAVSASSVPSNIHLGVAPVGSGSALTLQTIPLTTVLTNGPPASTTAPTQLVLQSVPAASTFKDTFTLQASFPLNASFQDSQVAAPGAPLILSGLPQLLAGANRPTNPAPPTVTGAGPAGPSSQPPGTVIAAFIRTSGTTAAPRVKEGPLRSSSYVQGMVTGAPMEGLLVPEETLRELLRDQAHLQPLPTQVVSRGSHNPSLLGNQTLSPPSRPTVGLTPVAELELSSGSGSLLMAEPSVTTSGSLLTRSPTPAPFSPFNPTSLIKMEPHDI
Sequence of ETV6 (P41212 whole entry): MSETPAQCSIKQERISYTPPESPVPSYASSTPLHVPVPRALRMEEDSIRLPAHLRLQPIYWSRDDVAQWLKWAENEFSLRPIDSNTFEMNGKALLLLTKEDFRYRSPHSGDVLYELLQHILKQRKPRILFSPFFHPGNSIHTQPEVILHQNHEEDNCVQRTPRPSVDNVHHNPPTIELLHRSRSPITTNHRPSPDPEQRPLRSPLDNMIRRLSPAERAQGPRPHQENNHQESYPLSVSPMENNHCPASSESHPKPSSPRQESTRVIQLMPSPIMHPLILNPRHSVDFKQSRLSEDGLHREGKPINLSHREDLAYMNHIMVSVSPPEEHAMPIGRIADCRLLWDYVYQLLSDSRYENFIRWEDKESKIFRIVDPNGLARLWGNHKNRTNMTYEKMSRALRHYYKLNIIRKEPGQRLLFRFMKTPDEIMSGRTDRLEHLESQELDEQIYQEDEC
Sequence of ELF1 (P32519 whole entry): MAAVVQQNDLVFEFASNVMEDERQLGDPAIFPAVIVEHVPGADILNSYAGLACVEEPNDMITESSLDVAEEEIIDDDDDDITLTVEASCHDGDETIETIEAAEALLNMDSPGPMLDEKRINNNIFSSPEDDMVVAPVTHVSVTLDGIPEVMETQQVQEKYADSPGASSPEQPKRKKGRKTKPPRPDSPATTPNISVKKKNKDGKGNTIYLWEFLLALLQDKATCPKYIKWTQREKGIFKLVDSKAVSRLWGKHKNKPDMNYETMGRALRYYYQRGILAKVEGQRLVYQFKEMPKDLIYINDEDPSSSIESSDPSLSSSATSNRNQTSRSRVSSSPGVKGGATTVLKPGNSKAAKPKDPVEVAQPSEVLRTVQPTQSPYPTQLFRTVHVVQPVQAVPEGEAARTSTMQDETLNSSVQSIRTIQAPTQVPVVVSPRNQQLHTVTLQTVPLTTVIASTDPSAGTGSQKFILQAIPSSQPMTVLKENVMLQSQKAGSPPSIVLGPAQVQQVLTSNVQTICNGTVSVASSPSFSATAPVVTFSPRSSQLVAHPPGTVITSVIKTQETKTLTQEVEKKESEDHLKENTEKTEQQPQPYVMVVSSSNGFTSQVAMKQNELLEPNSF

Sequence	binding signal (FLI1)	binding signal (FEV)	binding signal (ELF4)	binding signal (ELK4)	binding signal (ELK1)	binding signal (ERG)	binding signal (ELF1)	binding signal (EHF)	binding signal (SPI1)	binding signal (ELK3)	binding signal (SPIC)	binding signal (ETV2)	binding signal (ETV3L)	binding signal (ETV7)	binding signal (ETV3)	binding signal (ETV6)
CCACAG	1.01 fold enrichment (6-mer frequency, TF over GST control)	1.01 fold enrichment (6-mer frequency, TF over GST control)	1.03 fold enrichment (6-mer frequency, TF over GST control)	1.04 fold enrichment (6-mer frequency, TF over GST control)	–	–	–	–	–	–	–	–	–	–	–	–
CATGGC	1.1 fold enrichment (6-mer frequency, TF over GST control)	1.04 fold enrichment (6-mer frequency, TF over GST control)	1.02 fold enrichment (6-mer frequency, TF over GST control)	–	1.02 fold enrichment (6-mer frequency, TF over GST control)	1.05 fold enrichment (6-mer frequency, TF over GST control)	1.02 fold enrichment (6-mer frequency, TF over GST control)	1.02 fold enrichment (6-mer frequency, TF over GST control)	1.04 fold enrichment (6-mer frequency, TF over GST control)	1.04 fold enrichment (6-mer frequency, TF over GST control)	1.05 fold enrichment (6-mer frequency, TF over GST control)	1.04 fold enrichment (6-mer frequency, TF over GST control)	1.02 fold enrichment (6-mer frequency, TF over GST control)	1.07 fold enrichment (6-mer frequency, TF over GST control)	1.05 fold enrichment (6-mer frequency, TF over GST control)	1 fold enrichment (6-mer frequency, TF over GST control)
